# From PMC4336329 (PLoS ONE, 2015)
# Hit rate of the full screen: of about 310,000 compounds, about 14,000 (4.5%) showed an effect of 50% or more. The effect is printed as a negative number. The list comes from a sample in which strong results are over-represented; it also holds similar structures and randomly drawn compounds.
# Biological target: human ether-à-go-go-related gene (hERG) potassium channel (human, UniProt Q12809)
# Experiment: primary screen, population patch clamp on CHO cells stably expressing hERG; higher = less effect of the substance
# 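Further: peak tail current of the secondary pulse compared with the same well before compound.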
# Chain of human ether-à-go-go-related gene (hERG) potassium channel (Q12809 whole entry, looked up): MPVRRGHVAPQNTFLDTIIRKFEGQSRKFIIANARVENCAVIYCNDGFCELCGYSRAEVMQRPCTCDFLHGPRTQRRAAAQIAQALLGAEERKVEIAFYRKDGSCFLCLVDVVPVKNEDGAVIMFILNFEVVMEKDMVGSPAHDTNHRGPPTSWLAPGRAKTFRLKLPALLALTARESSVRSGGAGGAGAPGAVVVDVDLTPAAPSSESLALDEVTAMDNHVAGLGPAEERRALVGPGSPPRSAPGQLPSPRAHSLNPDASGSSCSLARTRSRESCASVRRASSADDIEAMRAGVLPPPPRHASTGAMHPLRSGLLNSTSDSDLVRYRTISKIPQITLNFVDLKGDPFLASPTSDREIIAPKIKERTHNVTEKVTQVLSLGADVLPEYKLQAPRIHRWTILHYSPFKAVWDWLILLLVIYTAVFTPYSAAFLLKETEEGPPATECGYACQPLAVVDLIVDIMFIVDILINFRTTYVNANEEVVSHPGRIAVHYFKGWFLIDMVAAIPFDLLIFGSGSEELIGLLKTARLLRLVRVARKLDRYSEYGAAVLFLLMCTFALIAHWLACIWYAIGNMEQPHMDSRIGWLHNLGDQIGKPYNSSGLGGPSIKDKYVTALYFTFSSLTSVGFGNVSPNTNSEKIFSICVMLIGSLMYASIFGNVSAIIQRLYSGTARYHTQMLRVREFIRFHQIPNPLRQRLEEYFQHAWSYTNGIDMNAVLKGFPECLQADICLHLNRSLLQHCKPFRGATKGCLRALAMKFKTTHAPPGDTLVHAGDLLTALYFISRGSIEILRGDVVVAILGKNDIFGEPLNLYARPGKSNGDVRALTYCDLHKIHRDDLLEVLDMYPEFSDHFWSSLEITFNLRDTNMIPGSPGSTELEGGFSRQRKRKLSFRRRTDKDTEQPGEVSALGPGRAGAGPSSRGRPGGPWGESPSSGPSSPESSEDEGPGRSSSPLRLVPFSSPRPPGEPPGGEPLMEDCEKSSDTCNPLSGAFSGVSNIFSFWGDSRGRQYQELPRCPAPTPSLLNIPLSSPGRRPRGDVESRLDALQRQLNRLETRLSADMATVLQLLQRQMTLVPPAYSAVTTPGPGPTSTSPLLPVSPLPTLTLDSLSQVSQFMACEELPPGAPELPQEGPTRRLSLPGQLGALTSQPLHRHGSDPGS
row,SMILES,"hERG current change (%, negative = inhibition) at 10uM [%]"
1,Cl.c1ccc(CN2C3=NCCCN3c3ccccc32)cc1,-57.5
2,O=C(Nc1cccc(F)c1)C1CCCCC1,-9.22
3,O=C(O)C(Cc1c[nH]c2ccccc12)N1CCS(=O)(=O)CC1 (stereo not drawn),16.3
4,CSc1ncccc1C(=O)OCC(=O)N1CC(=O)Nc2ccccc21,8.21
5,CCC1Oc2ccccc2N(CC(=O)NCCCN2CCN(c3ccc(OC)cc3)CC2)C1=O (stereo not drawn),-50.4
6,COC(=O)c1c(-c2ccc(F)cc2)csc1NC(=O)c1ccco1,22.9
7,Cn1nnc2cc(C(=O)Nc3ccc(Cl)cc3)ccc21,-3.78
8,CCN(CC)P(=O)(Nc1ccc([N+](=O)[O-])cc1)c1c(C)nn(CCC#N)c1NC(=O)c1ccc(Cl)cc1 (stereo not drawn),-56.9
9,COC(=O)Cc1ccc(NC(=S)N2CCCC(CO)C2)cc1 (stereo not drawn),-63.2
10,O=C(O)Cn1c(SCCOc2ccccc2)nc2ccccc21,0.876
11,CCN(CC1CCCO1)C(=O)c1cc(COc2ccc(OC)cc2Cl)on1 (stereo not drawn),-5.59
12,CCCOc1ccc(CC(CC(=O)O)(C(=O)O)C(=O)O)cc1,13.5
13,Cc1cccc(N(C(=O)CNC(=O)c2cccs2)C(C(=O)NC2CCCC2)c2cccnc2)c1 (stereo not drawn),1.66
14,CCCCCOc1ccc(CSC2=NCCN2)cc1[N+](=O)[O-],-80.2
15,COc1ccc(NC(=O)N2C[C@@H]3C[C@@H](C2)c2cccc(=O)n2C3)cc1,7.74
16,COc1ccc(CN2CCCN(S(=O)(=O)c3ccc(Br)cc3)CC2)cc1,-74.4
17,C=CCn1c(SCC(=O)O)nc2sc(CC)cc2c1=O,13.8
18,Cc1onc(-c2ccccc2)c1CNS(=O)(=O)c1cccc(Cl)c1,-7.19
19,CN(C)C(=O)N1CCCC(C(=O)NCc2cccs2)C1 (stereo not drawn),1.62
20,CC(NC(=O)c1cccc(Br)c1)c1ccccc1 (stereo not drawn),-2.43
21,Cc1cccc(NC(=O)c2cc(-c3ccco3)nc3ccccc23)n1,4.05
22,CS(=O)(=O)Nc1ccc2c(c1)ncn2CCc1ccccc1,-26.4

row,SMILES,"hERG current change (%, negative = inhibition) at 10uM [%]"
1,Cc1csc(NC(=O)C2CCN(S(=O)(=O)c3cccs3)CC2)n1,-27.3
2,C#CCOCCOCCOCCNc1nc(N2CCN(C(=O)[C@H](CCC(=O)O)n3cc(C(N)Cc4ccc(O)cc4)nn3)CC2)nc(N2CCN(C(=O)[C@H](Cc3cc4ccccc4[nH]3)n3cc(C(N)[C@H](C)CC)nn3)CC2)n1.Cl (stereo partly drawn),5.43
3,CCN1CCC[C@H]1CNC(=O)c1c(O)c(Cl)cc(Cl)c1OC,-10.4
4,COc1ccc(CCn2c(C)nc3c(c(=O)c4ccccc4n3C)c2=O)cc1,-61.4
5,Cc1c(NS(=O)(=O)c2ccc(Cl)c(C(=O)OC(C)C(=O)N3CCOCC3)c2)c(=O)n(-c2ccccc2)n1C (stereo not drawn),5.07
6,COC(=O)c1ccc(CN2CCC(n3nccc3NC(=O)C3CC3)CC2)cc1,-55.6
7,CCN1C(=O)CC(c2ccco2)Sc2ccccc21 (stereo not drawn),-16.8
8,NC(=O)c1ccccc1NC(=O)C1CCCO1 (stereo not drawn),8.51
9,COc1ccccc1NC(=O)CN1CCN(CC(=O)Nc2ccc(OC)c(OC)c2)CC1,-24.4
10,CN(C)CCCNc1c2ccccc2nc2ccccc12,-28.8
11,COC(=O)CSc1[nH]c2ccccc2c1[N+](=O)[O-],7.33
12,CSc1ccc(CNC(=O)C2CCC(=O)N(Cc3cccc(F)c3)C2)cc1 (stereo not drawn),-62.4
13,CCOC(=O)Nc1ccc2nc(N3CCCCCC3)sc2c1,-50.6
14,COc1cc2cc(CN(CCCN3CCOCC3)C(=O)Nc3ccc(F)cc3)c(=O)[nH]c2cc1OC,-33.2
15,CCCCC[C@H]1CN(C2CCCCC2)C(=O)[C@@H]1CC(=O)NCc1ccc(OC)cc1,-67.4
16,O=C(Nc1cccc(-c2cccc(Cl)c2)c1)C1CCN(Cc2ccon2)CC1,-52.7
17,CCn1c(=O)c2c(nc3n2CCCN3Cc2ccccc2)n(C)c1=O,-18.2
18,Cc1ccc(C)c(NC(=S)N2CCCCCC2)c1,0.578
19,Cc1c(NC(=O)CSc2nnc3c4ccccc4n(CCc4ccccc4)c3n2)c(=O)n(-c2ccccc2)n1C,-27.2
20,O=C(CN1C(=O)c2ccccc2S1(=O)=O)N1CCN(c2ccc(F)cc2)CC1,-7.37
21,NC(=O)NC(=O)CN1C(=O)NC(c2ccccc2)(c2ccccc2)C1=O,4.8
22,O=c1[nH]c(C2CCCN(S(=O)(=O)c3ccccc3)C2)nc2c1nnn2Cc1ccc(OC(F)(F)F)cc1 (stereo not drawn),26.6

row,SMILES,"hERG current change (%, negative = inhibition) at 10uM [%]"
1,COc1ccc(CN2C(=O)c3cccnc3C2=O)cc1S(=O)(=O)N1CCCC(C)C1 (stereo not drawn),-0.978
2,CCOc1ccccc1Nc1nnc(SCC(=O)Nc2cc(C)on2)s1,6.14
3,CCCN1CCCC(C(=O)c2cc(C)c(OC)c(C)c2)C1 (stereo not drawn),-3.65
4,Cc1c(NC(=S)Nc2ccccc2C(F)(F)F)cccc1[N+](=O)[O-],8.27
5,O=C(Nc1cccc(-n2cnnn2)c1)c1cc(Cl)nc(Cl)c1,-4.24
6,CC(C)Oc1ccc(Br)cc1C(=O)N/N=C/c1c[nH]c2ccccc12,16.2
7,CC(Nc1nc(N2CCOCC2)nc2ccccc12)c1ccccc1 (stereo not drawn),-73.8
8,COc1ccc(-n2c(SCC(=O)O)nc3sc4c(c3c2=O)CCC4)cc1,18.9
9,CCN(c1ccccc1)S(=O)(=O)c1cc2c(cc1C)n(C)c(=O)c(=O)n2C,-32
10,Cc1nc(C)c(C(=O)C2=C(O)C(=O)N(CCN3CCOCC3)C2c2cccs2)s1 (stereo not drawn),5.12
11,Cc1ccc(NC(=O)c2cccc(N3C(=O)C4C5C=CC(C5)C4C3=O)c2)cc1C (stereo not drawn),-7.07
12,CCC[n+]1c2ccccc2cc2ccccc21.[I-],23.7
13,CCCOc1ccc(N2C(=O)CC(NCC(=O)OCC)C2=O)cc1 (stereo not drawn),8.44
14,CCOc1ccc(-c2nnc3ccc(SCC(=O)N4CCCCC4)nn23)cc1,-5.88
15,Cc1cccc(N2C(S)=C(C#N)C(=O)NC23CCCCC3)c1,-7.13
16,CCn1cc(C(=O)NCCc2ccccc2)c(=O)c2cc(S(=O)(=O)N3CCCC3)ccc21,1.7
17,CC1(C)OC(=O)N(c2ccccc2)C12C=Cc1cc(Br)ccc1O2 (stereo not drawn),-14.4
18,Cc1ccc(C(=O)Nc2nc(N)n(-c3ccccc3)n2)cc1,-0.817
19,COc1ccc(C(CCN2CCN(c3ccccc3)CC2)c2c(O)cc(OC)cc2OC)cc1 (stereo not drawn),-30.5
20,CCOC(=O)N1CCN(S(=O)(=O)c2ccc(C)cc2)CC1,17.9
21,O=C(CSc1nnc(-c2ccccc2Cl)o1)Nc1ccccn1,14.9
22,O=C(CN1CCN(Cc2ccc3c(c2)OCO3)CC1)NCC(F)(F)F,5.34

row,SMILES,"hERG current change (%, negative = inhibition) at 10uM [%]"
1,O=C(C1CCCN(Cc2ccncc2)C1)N1CCc2ccccc2C1.O=C(O)C(=O)O (stereo not drawn),-19.2
2,Cc1cc(=O)n2nc(N3CCCC(C(=O)N4CCN(c5ccccc5)CC4)C3)sc2n1 (stereo not drawn),-53.5
3,C/C(CCc1ccc2c(c1)OCO2)=N\NC(=S)NC(C)C,-59.4
4,Cc1cc(C)n2c(SCC(=O)NC3CCCCC3C)nnc2n1 (stereo not drawn),29.5
5,NC(=O)c1ccc(-c2noc(-c3cccc(Cl)c3)n2)cc1,19.4
6,O=C(O)C1CC(=O)N(c2ccc(F)cc2)C1 (stereo not drawn),14.1
7,CCOc1ccc(N(CC(=O)NC2CCCC2)C(=O)CCC(=O)Nc2nc(C)cs2)cc1,-28.8
8,C=CCc1cc(OC)ccc1OCC(O)CN1CCN(c2ccc(OC)cc2)CC1 (stereo not drawn),-59.7
9,COC(=O)CCc1nc2cc(Cl)ccc2n(Cc2ccccc2)c1=O,-23.1
10,COc1cc(Nc2ccccn2)cc(C(=O)Nc2cccc(C(F)(F)F)c2)c1,-2.6
11,CCN(CC)CCNC(=O)c1cn(CC)c2ccc(S(=O)(=O)N(C)C3CCCCC3)cc2c1=O,-67.2
12,NC(N)=NC(=O)c1nc(Cl)c(N2CCCCCC2)nc1N,-58.6
13,CC(C)(C)c1ccc(C(=O)NCCCNC(=O)c2cccnc2)cc1,11.7
14,COc1ccc(CC(C#N)(CO)c2nc3ccccc3[nH]2)cc1 (stereo not drawn),-7.12
15,COC(=O)c1ccc(OCC(O)CN(CCO)CCO)cc1 (stereo not drawn),-3.29
16,CC1CC(C)CN(C(=O)c2ccncc2)C1 (stereo not drawn),10.1
17,CS(=O)(=O)NCc1nnc(SCC(=O)NC2CCCCC2)n1-c1ccc(F)cc1,11.6
18,CC(=O)Nc1cc(C(=O)N2CCC3(CC2)OCCO3)ccc1Sc1ccc(C)cc1,-16
19,COc1cc2c(=O)n(Cc3ccccc3)c(=O)n(CC(=O)NCCc3ccccc3)c2cc1OC,0.36
20,COc1ccc(S(=O)(=O)N2CCC(C(=O)NCC3CCCO3)CC2)cc1C (stereo not drawn),9.95
21,Cc1ccc(NS(=O)(=O)c2c(C)nc3sccn3c2=O)c(C)c1,-15.2
